# Bioassay records (PubChem BioAssay)
# D2 ag-1 – HTS Assay for Allosteric Agonists of the Human D2 Dopamine Receptor: Primary Screen for Agonists | AID 485358, 2010 | 0.53% of 340,000 active | HEK293 T-REx D2 cells, calcium flux agonist mode | D(2) dopamine receptor (Homo sapiens), P14416 | activation, % at 2 µM;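 active = activation over 3 SD above normal in the single-dose calcium agonist read, cut at about 30% in these data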; note: 0% is about no effect
# Target sequence (P14416 whole entry, looked up): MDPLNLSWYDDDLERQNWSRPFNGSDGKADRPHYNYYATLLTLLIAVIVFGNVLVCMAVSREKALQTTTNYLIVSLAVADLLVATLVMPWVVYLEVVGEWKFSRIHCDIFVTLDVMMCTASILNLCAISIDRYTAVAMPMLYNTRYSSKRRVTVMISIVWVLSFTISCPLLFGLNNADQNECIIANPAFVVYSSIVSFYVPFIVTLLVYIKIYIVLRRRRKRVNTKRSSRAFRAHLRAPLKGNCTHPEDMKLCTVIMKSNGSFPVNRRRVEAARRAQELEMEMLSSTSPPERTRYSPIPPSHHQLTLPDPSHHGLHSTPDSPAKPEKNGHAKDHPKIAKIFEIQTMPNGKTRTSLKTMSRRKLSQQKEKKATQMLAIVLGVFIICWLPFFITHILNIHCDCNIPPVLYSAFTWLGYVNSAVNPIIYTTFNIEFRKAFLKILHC
#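 Calcium-flux readout, 1 cycle/sec over 180 s following compound pin transfer, in inducible HEK293 Trex D2 cells (force-coupled); dopamine controls included. Positive calcium responses during this window marked compounds as potential agonists.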
# D2 PAM-1 – HTS Assay for Positive Allosteric Modulators of the Human D2 Dopamine Receptor: Primary Screen for Potentiators; D(2) dopamine receptor (Homo sapiens), P14416; HEK293 T-REx D2, calcium flux, EC20 dopamine potentiation; potentiation, % at 10 µM; 0.34% of 340,000 active; AID 485347, 2010;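 active = potentiation over 3 SD above the plate norm, cut at about 30% in these data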; note: 0% is about no effect
#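 Cells plated with tetracycline inducer and held overnight at 30 C; calcium dye loaded 30–90 min at room temperature; baseline taken, compound added and read 180 s; EC20 dopamine then added and read 180 s.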
# D2 PAM-2 – Beta-Arrestin HTS for Positive Allosteric Modulators of the Human D2 Dopamine Receptor: Potentiators | D(2) dopamine receptor (Homo sapiens), P14416 | DiscoveRx D2 beta-arrestin cells, luminescence, 90 min; 100% = 57 uM dopamine signal | potentiation, % (test concentration not listed) | 0.23% of 360,000 active | AID 624464, 2012; in the data active = potentiation above about 50%
#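 PathHunter beta-arrestin assay in DiscoveRx D2 cells. Compounds were added with an EC20 of dopamine (50 nM final) for 90 min at 37 deg C. Luminescence was read 1 h after detection reagent, with 57 uM dopamine as the EC100 control.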
# D2 antagonist – HTS Assay for Allosteric Antagonists of the Human D2 Dopamine Receptor: Primary Screen for Antagonists; D(2) dopamine receptor (Homo sapiens), P14416; HEK293 TREx D2 cells, calcium flux, dopamine EC80; inhibition, % at 10 µM; 2% of 340,000 active; AID 485344, 2010; in the data active = inhibition above about 30%; inactive = below that, where a call was filed; note: 0% is about no effect
#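 Compounds are added to dye-loaded, induced HEK293 T-REx cells coupled to calcium release via D2; after a 3 min kinetic read an EC80 dopamine stimulus is given and fluorescence is recorded for 3 more min.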
# D2 ag-2 – Beta-Arrestin HTS for Positive Allosteric Modulators of the Human D2 Dopamine Receptor: Agonists; D(2) dopamine receptor (Homo sapiens), P14416; DiscoveRx PathHunter D2 beta-arrestin, luminescence, 90 min; 100% = 57 uM dopamine signal; activation, % (test concentration not listed); 0.084% of 360,000 active; AID 624465, 2012; in the data active = activation above about 40%
#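 DiscoveRx PathHunter D2 beta-arrestin cells (2,100/well) attached overnight, then compound-stimulated 90 min at 37 C in HBSS/10 mM HEPES/0.1% Tween-20 buffer; beta-galactosidase complementation read by luminescence after 1 h at ambient temperature. Dopamine 57 uM final (EC100) as control.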
# Numbers without * were called inactive; nt = no result shown; ! = not confirmed by another sample. Compounds with a hit are over-represented: about 2.4% of the library has one in this group of screens.
SMILES,D2 ag-1,D2 PAM-1,D2 PAM-2,D2 antagonist,D2 ag-2
CC(=O)Nc1ccc(NC(=O)CCS(=O)(=O)c2ccc3c(c2)oc(=O)n3C)cc1,0,-9,-10,0,-2
CN(CC(=O)Nc1ccccc1Cl)C(=O)COC(=O)c1nc(Cl)ccc1Cl,0,-2,-22,-22,-4
Cc1ccc(NC(=O)c2nnn(-c3ccc4c(c3)OCCO4)c2N)cc1,1,-14,3,60*,1
C=CCc1ccccc1OCC(O)CN1CCN(c2ccccc2)CC1 (stereo not given),-4,-22,nt,nt,nt
CC(=O)NC(CC(=O)OCC(=O)N1c2ccccc2NC(=O)C1(C)C)c1ccccc1 (stereo not given),0,-16,-33,52*,-1
CCCNC(=S)NC1CC2CCCC(C1)N2Cc1ccc(F)cc1 (stereo not given),0,-21,-78,81*,0
O=C(COCc1cc(-c2ccc3c(c2)OCO3)on1)NCc1ccc(F)cc1,-1,2,nt,nt,nt
CCC(C)S(=O)(=O)c1oc(-c2cccs2)nc1S(=O)(=O)c1ccccc1 (stereo not given),10,13,nt,nt,nt
CCOC(=O)c1c(-c2ccc(OC)cc2)cn2ccccc12,-1,-1,-13,62*,-3
COc1ccc(CN2CCN(C(=O)c3cccs3)CC2)cc1Br,nt,nt,3,nt,15
Cc1cccc(C(=O)NC2CC3CCCC(C2)N3Cc2ccccc2)c1 (stereo not given),0,-18,-10,81*,-4
COc1ccccc1CN1C[C@@H]2C[C@@H](c3ccc(C)c(C)c3)N3CCC[C@@]23C1=O,0,-2,-6,35*,-3
CC(=O)O[C@]1(C(C)=O)CC[C@H]2[C@@H]3C=C(Cl)C4=CC(=O)[C@@H]5C[C@@H]5[C@]4(C)[C@H]3CC[C@@]21C,1,6,-5,40*,-3
CN(C)c1ccc(CNC(=O)CN2CCSc3ccc(S(=O)(=O)N(C)C)cc32)cc1,-1,nt,nt,nt,nt
O=C(NCc1ccccc1Cl)c1cc2ccccc2o1,-2,9,nt,nt,nt
N#Cc1cc(NCC2CCCO2)c([N+](=O)[O-])cc1C#N (stereo not given),1,4,50*,-4,6
C=CCn1c(-c2csc(-c3ccccc3)n2)n[nH]c1=S,0,48*,-15,-27,-4
COc1ccc(Cl)cc1C(=O)NCCCn1ccnc1,1,-12,-8,2,3
Cc1ccc(CNC(=O)C(C(C)C)N2Cc3ccccc3C2=O)cc1 (stereo not given),0,3,nt,nt,nt
Cc1ccc(NC(=S)NC2CC3CCCC(C2)N3Cc2cccs2)cc1 (stereo not given),1,-23,-38,72*,-3
O=C(O)c1ccccc1OC(C(=O)Nc1cc(Cl)cc(Cl)c1)c1ccccc1 (stereo not given),0,-10,-7,36*,-1
CC1=CC(=O)CC2C1(C)CCC(C)C2(C)CCC(C)CC(=O)O (stereo not given),0,2,-18,32*,2
COc1cc(Br)cc(/C=N/N(CCO)C2=NS(=O)(=O)c3ccccc32)c1OC,-2,-26,-23,38*,-3
CCCS(=O)(=O)c1c(S(=O)(=O)CCC)c2cc(C(C)(C)C)ccn2c1C(=O)c1ccccc1,nt,10,nt,nt,nt
Cc1cc(C)nc(SCC(=O)N2CCc3ccccc32)n1,nt,nt,-2,nt,-2
SMILES,D2 ag-1,D2 PAM-1,D2 PAM-2,D2 antagonist,D2 ag-2
Cc1nc(CC(=O)Nc2ccc(C(N)=O)cc2)cs1,nt,0,nt,nt,nt
CCN(CC)S(=O)(=O)c1ccc2c(c1)N(CC(=O)Nc1c(C)cccc1C)C(=O)C1CCCN21 (stereo not given),0,-3,nt,nt,nt
CC(C)Oc1cccc(C(=O)Nc2ccc3oc(-c4ccccc4)nc3c2)c1,1,-9,nt,nt,nt
Cc1ccc(NC(=S)c2nc3ccccc3s2)cc1,0,87*,-8,-1,-4
CCCN(C(=O)c1c(-c2ccccc2)noc1C)c1c(N)n(Cc2ccccc2)c(=O)[nH]c1=O,-1,-3,-2,65*,0
Cc1ccc(C)c(CN2C(=O)c3ccccc3S(=O)(=O)c3ccc(C(=O)N(C)C4CCCCC4)cc32)c1,0,-7,nt,nt,nt
c1ccc(CN2CCN(c3nc4ccccc4n4cnnc34)CC2)cc1,1,-32,-5,68*,-5
O=C1COc2cc(S(=O)(=O)CCC(=O)N3CCN(c4ccccc4)CC3)c(Cl)cc2N1,0,-5,nt,nt,nt
O=C(c1cccc(Cl)c1)N1CCN(Cc2ccncc2)CC1,1,4,-11,-19,-4
Cc1ccc2c(Sc3ccccc3)c(C(=O)NCc3ccccc3F)[nH]c2c1,-1,-5,nt,nt,nt
CN1CCN(S(=O)(=O)c2ccc(C(=O)Nc3ccccc3)cc2)CC1,-1,11,-9,11,-1
O=C(CCN1CCN(CC(=O)Nc2ccccc2F)CC1)Nc1ccccc1F,0,2,-33,6,-3
CCc1ccccc1NC(=O)Cn1c(=O)n(CC(=O)NCCc2ccccc2)c(=O)c2ccccc21,1,-7,nt,nt,nt
N/C(=N\OC(=O)c1cccc(Br)c1)c1ccc([N+](=O)[O-])cc1,-1,-7,14,1,51*
CCN1C(=S)SC(=O)C1=C1C=C(C)N(Cc2ccco2)C(C)=C1,nt,8,-15,nt,-5
Nc1cccc(-c2cn3ccsc3n2)c1,2,8,nt,nt,nt
CCOC(=O)c1cccc(Nc2ncnc3ccccc23)c1,1,34*,-7,14,1
COc1cc2ccccc2cc1C(=O)NCC(c1cccs1)N(C)C (stereo not given),-1,-13,-16,56*,-2
CCC(C)N1CC23C=CC(O2)C(C(=O)OC)C3C1=O (stereo not given),6,-1,-1,31*,-2
Cc1c(C(=O)NCc2ccccc2CN2CCCC2)oc2ccc(F)cc12,0,-26,-3,58*,-1
O=C(/C=C/c1ccccc1Cl)NC1CCCCC1,0,-5,-6,-9,0
